Bioassay records (PubChem BioAssay)
Sm TGR inh: inhibitors of Schistosoma mansoni thioredoxin glutathione reductase; purified TGR, DTNB reduction, TNB absorbance 405 nm; Potency, µM (top dose mostly 114 µM), usual class: inhibitors; 360,000 tested, 3% active; AID 485364; also: nearly all actives have a fitted effect of over 60% in size
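Kinetic colorimetric format: TGR-catalysed, NADPH-driven DTNB reduction monitored via TNB absorbance. Enzyme dispensed at 20 nM; compound exposure 15 min at room temperature before reaction start.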
Tb PYK inh: inhibitors of Trypanosoma brucei pyruvate kinase. TbPYK enzyme, Kinase-Glo Plus ATP luminescence, 45 min. Potency, µM (highest dose often 76.8 µM), hits mostly inhibitors. Q57TT1. 410,000 tested, 0.12% active; also: nearly all actives have a fitted effect of over 50% in size
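Enzyme and substrate buffer are dispensed first and compound is pin-transferred. ADP at 130 uM final then starts the reaction, which runs 45 min at room temperature. Detection reagent is added for 10 min before luminescence is imaged.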
RE007 growth inh: less growth of the S. pombe RE007 Vpr strain | Potency, µM (doses to about 92.2 µM), hits mostly inhibitors | 360,000 tested, 0.21% active | S. pombe RE007 Vpr strain, BacTiter-Glo ATP luminescence, 24 h; active = well fitted falling curve with a large enough effect; inconclusive = small, poorly fitted or top-dose-only effect; inactive = no such curve, though single readings can be large or run the other way; also: nearly all actives have a fitted effect of over 50% in size
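Fission yeast RE007 carrying one integrated HIV-1 vpr copy, seeded at OD 0.01 in PMG+AL medium with 23 nL pinned compound. Grown 24 h at 30 degrees; viability read by BacTiter-Glo luminescence after 5 min.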
LmPK inhibitor: inhibitors of Leishmania mexicana pyruvate kinase; Q27686; purified LmPK, Kinase-Glo ATP luminescence, 1 h; Potency, µM (highest dose often 57.5 µM), hits mostly inhibitors; 290,000 tested, 0.37% active; AID 1721
Target sequence (Q27686 whole entry, looked up): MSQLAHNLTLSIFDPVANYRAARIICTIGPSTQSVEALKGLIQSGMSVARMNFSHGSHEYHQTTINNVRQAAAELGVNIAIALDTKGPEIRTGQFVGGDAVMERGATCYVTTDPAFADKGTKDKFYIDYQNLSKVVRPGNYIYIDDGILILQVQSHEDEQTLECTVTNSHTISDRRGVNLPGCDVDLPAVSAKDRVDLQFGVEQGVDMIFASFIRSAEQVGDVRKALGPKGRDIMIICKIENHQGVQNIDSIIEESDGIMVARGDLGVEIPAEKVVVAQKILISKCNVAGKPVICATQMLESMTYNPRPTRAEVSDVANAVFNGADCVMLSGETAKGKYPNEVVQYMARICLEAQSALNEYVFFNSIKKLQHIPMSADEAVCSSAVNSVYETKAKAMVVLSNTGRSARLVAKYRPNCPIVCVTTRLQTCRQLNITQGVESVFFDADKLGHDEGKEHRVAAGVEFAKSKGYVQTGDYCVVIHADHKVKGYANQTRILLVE
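Purified LmPK (0.1 nM) converted ADP (0.1 mM) to ATP with PEP (0.5 mM) in imidazole buffer pH 7.2 with KCl and MgCl2, 1 h at room temperature. ATP was read by Kinase-Glo luminescence; data normalized to uninhibited and no-enzyme controls.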
Giardia FBPA inh: inhibitors of Giardia lamblia fructose-1,6-bisphosphate aldolase; 290,000 tested, 0.71% active; purified Giardia FBPA; Potency, µM (series often up to 59.6 µM), usual class: inhibitors; also: nearly all actives have a fitted effect of over 55% in size
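Giardia FBPA (40 nM reagent) was preincubated 10 min at RT with compound (up to 57.5 uM final), then substrate plus GAPDH/TPI/NAD/arsenate coupling system with diaphorase/resazurin was added; resorufin fluorescence (525/598 nm) was read after 20 min.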
Of the large screens only hits and unclear results are named; the others gave an inactive call. Shown are actives, neighbours in structure and some others; about 3.3% of the full set was active somewhere. Unless noted, calls follow the shape of the dose curve; as a rule, active = well fitted curve in the direction sought with a large enough effect; inconclusive = small, poorly fitted or top-dose-only effect, or another doubt; inactive = no such curve, though single readings can be large; an effect the other way counts as inactive or inconclusive.

CCCC(=O)Nc1nn(C)c2nc3c(C)cccc3cc12	none
Cc1ccc(/C=C/C(=O)Nc2cccnc2)o1	Sm TGR inh 8.9µM, Tb PYK inh 28µM, Giardia FBPA inh inconclusive
Cc1ccc(Cn2cc(-c3ccccc3)nn2)cc1	none
CCOC(=O)c1c(C)n(Cc2ccc(F)cc2)c2ccc(O)cc12	Tb PYK inh inconclusive, LmPK inhibitor 18µM
CC(NC(=O)Cc1ccccc1)C(=O)O (stereo unspecified)	Sm TGR inh 50µM (no result: LmPK inhibitor, Giardia FBPA inh)
COc1cc(O)oc1C=Nc1ccc(C(=O)O)cc1	Tb PYK inh inconclusive, RE007 growth inh inconclusive, LmPK inhibitor 25µM
Cc1ccc(S(=O)(=O)c2nc(-c3ccccc3)oc2NCCN2CCOCC2)cc1	Sm TGR inh 45µM
COc1ccc(S(=O)(=O)Nc2cc(C)c(O)c(S(=O)(=O)c3ccccc3)c2)cc1	Sm TGR inh 56µM
NC(=O)[C@@H]1[C@@H]2C(=O)N(c3ccc(F)cc3)C(=O)[C@@H]2[C@H]2C=Cc3ccccc3N21	Sm TGR inh 32µM, Giardia FBPA inh inconclusive
CCOc1ccc(CC(=O)C2C(=O)CCCC2=O)cc1OCC	Sm TGR inh 32µM
COCC(C)NC(=O)c1cc(-c2cccc(OC)c2)on1 (stereo unspecified)	none
O=C1CC(N2CCOCC2)C(=O)N1c1ccccc1Cl (stereo unspecified)	Sm TGR inh 50µM
COc1ccc2nc(N3C(=O)C(O)=C(C(=O)c4ccco4)C3c3ccccc3OC)sc2c1 (stereo unspecified)	none (no result: Giardia FBPA inh)
S=c1[nH]nc(-c2ccc3ncccc3c2)n1-c1ccc2c(c1)OCCO2	Tb PYK inh 3.5µM, LmPK inhibitor 7.1µM
Oc1c(C(c2ccccn2)N2CCC(Cc3ccccc3)CC2)cc(Cl)c2cccnc12 (stereo unspecified)	Sm TGR inh 3.5µM, RE007 growth inh inconclusive, Giardia FBPA inh inconclusive
CN(C)[C@@H]1C(=O)C(C(=O)NCN2CCCC2)=C(O)[C@@]2(O)C(=O)C3=C(O)c4c(O)cccc4[C@@](C)(O)C3CC12 (stereo partly specified)	Sm TGR inh 7.9µM, Giardia FBPA inh inconclusive (no result: Tb PYK inh, RE007 growth inh)
O=C(O)c1ccc(-c2nnc(-c3ccc([N+](=O)[O-])cc3)o2)cc1	none
O=[N+]([O-])c1cccc(-c2ccc(/C=N/n3c(-c4ccccc4)n[nH]c3=S)o2)c1	none
CC(C)CN1CC[C@@]2(CCCN(C(=O)c3ccncc3)C2)C1	none (no result: Sm TGR inh, RE007 growth inh, LmPK inhibitor)
Cc1c(CBr)[n+](=O)c2c(n1[O-])C(Br)CCC2Br (stereo unspecified)	Sm TGR inh 4µM, Tb PYK inh inconclusive, Giardia FBPA inh inconclusive
O=C(O)c1cccc(Nc2cc(Cl)c3nonc3c2[N+](=O)[O-])c1	Sm TGR inh 0.35µM
CCN1C(=O)[C@@H]2[C@@H](c3ccc(-c4ccc(Cl)c(Cl)c4)c(OC)c3)N3CCC[C@@]3(C(=O)OC)[C@@H]2C1=O	Sm TGR inh 35µM (no result: LmPK inhibitor, Giardia FBPA inh)
O=C(N/N=C/c1c[nH]c2ccccc12)c1ccc2c(c1)OCCO2	none
COc1ccc(-c2cn(-c3ccc(Cl)cc3)c3[n+]2CCCCC3)cc1	none
COc1ccc(OC)c2c(C)c(C)[nH]c12	Sm TGR inh 32µM
CCCCS(=O)(=O)/C=C\C1C2C=CC(C2)C1S(=O)(=O)CCCC (stereo unspecified)	none
O=C(O)c1ccccc1Nc1ccc([N+](=O)[O-])cc1	none
CCSc1nnc(NC(=O)CCc2ccccc2)s1	none
O=C(O)c1cccc(Nc2ccc([N+](=O)[O-])c3nonc23)c1	none
COc1ccc(CCNC(=O)CSc2ccc3ccccc3c2)cc1OC	none
COC(=O)C1CCCCN1C(=O)CCc1nnc(CCc2c[nH]c3ccccc23)o1 (stereo unspecified)	none
CC(=O)NC(c1cc(Cl)c2cccnc2c1O)C1CC1 (stereo unspecified)	none (no result: RE007 growth inh, LmPK inhibitor, Giardia FBPA inh)
CCCCS(=O)(=O)/C=C\C=C/S(=O)(=O)CCCC	Sm TGR inh 2.2µM, Tb PYK inh inconclusive, RE007 growth inh 8.9µM
COc1ccc(C(=O)COC(=O)/C=C/c2ccco2)cc1F	Sm TGR inh 22µM (no result: LmPK inhibitor, Giardia FBPA inh)
CCCn1nnc(NC(=O)/C=C/c2ccco2)n1	Sm TGR inh 5.6µM
CCOC(=O)NC(=O)c1cn(N(C)c2ncc(C(F)(F)F)cc2Cl)c(=O)[nH]c1=O	none
COc1ccc(-c2nc(S(=O)(=O)c3ccc(C)cc3)c(NCc3ccccc3)o2)cc1	Sm TGR inh 13µM (no result: RE007 growth inh, LmPK inhibitor, Giardia FBPA inh)
O=C1CC(N2CCN(c3ccc(Cl)cc3)CC2)C(=O)N1c1ccccc1 (stereo unspecified)	Sm TGR inh inconclusive, RE007 growth inh inconclusive
Oc1cc(-c2ccccc2)c2ccccc2c1	RE007 growth inh inconclusive, Giardia FBPA inh 5.6µM
Oc1ccccc1-c1nc2c3ccccc3c3ccccc3c2[nH]1	Giardia FBPA inh 18µM
Oc1ccc(NCc2cccc(OCc3ccc(F)cc3)c2)cc1	Sm TGR inh 28µM, Tb PYK inh inconclusive, Giardia FBPA inh 18µM
Cc1cc(C)c2c(NC(=O)CCl)nn(C)c2n1	Sm TGR inh 32µM
Cc1nnc(N/N=C\c2ccc(-c3ccccc3[N+](=O)[O-])o2)n1N	Giardia FBPA inh 1.8µM
Cc1ccc(NC(=O)C2C3C=CC4(O3)C2C(=O)N(CCCN2CCCCC2)C4C(=O)NC2CCCCC2)cc1Cl (stereo unspecified)	none
O=c1oc2ccccc2c(Cl)c1CN1CCCCC1	Sm TGR inh 4.5µM
CC(=O)N=c1sc2nc3ccccc3nc2n1N(C(C)=O)C(C)=O	Sm TGR inh 50µM, Giardia FBPA inh inconclusive
CN(CCC1CCCCO1)C(=O)CCc1nnc(CCc2ccccc2)o1 (stereo unspecified)	none (no result: Giardia FBPA inh)
COc1cccc(CCNC(=O)c2cc(COc3ccc(C)c(C)c3)on2)c1OC	none (no result: Sm TGR inh, LmPK inhibitor, Giardia FBPA inh)
O=c1c(CN2CCN(Cc3ccccc3)CC2)coc2ccc(Cl)cc12	Sm TGR inh 7.1µM, RE007 growth inh inconclusive
COc1ccccc1N1CCN(c2c(CN3CCCC3)c(=O)oc3ccccc23)CC1	none (no result: RE007 growth inh, LmPK inhibitor, Giardia FBPA inh)
Cc1nc(NC(=O)/C=C/c2ccco2)sc1C	Sm TGR inh 50µM
O=P1(O)Oc2c(c(-c3ccccc3)cc3ccccc23)-c2c(-c3ccccc3)cc3ccccc3c2O1	none (no result: Sm TGR inh, Tb PYK inh, RE007 growth inh, LmPK inhibitor)
Cc1ccc(C(c2cc(Cl)c3cccnc3c2O)N2CCN(C)CC2)cc1 (stereo unspecified)	Sm TGR inh 0.71µM
Cc1ccc(C(=O)C2=C(O)C(=O)N(CCCN3CCOCC3)C23C(=O)N(C)c2ccccc23)o1 (stereo unspecified)	none
CCN1C(=O)C2(C(C(=O)c3ccc(C)o3)=C(O)C(=O)N2CCCN2CCOCC2)c2ccccc21 (stereo unspecified)	Sm TGR inh 50µM
CCN(CC)C(NC(=O)Cc1ccccc1)C(Cl)(Cl)Cl (stereo unspecified)	Sm TGR inh 18µM
Oc1c(C(c2ccc(Cl)cc2)N2CCCC2)cc(Cl)c2cccnc12 (stereo unspecified)	Sm TGR inh 3.2µM, Giardia FBPA inh inconclusive
